Data reported in PubChem BioAssay (NCI).
The panel holds about 83,000 compounds, 20% with a hit somewhere; the sample as a whole holds those more often.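 Each cell line was grown in a 96-well plate and treated with one concentration of compound for 48 hours. Values below 10 were considered active.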 Values without a mark were called inactive. The source made the active and inactive calls.

Columns and labels:
Experiment in all cases: NCI-60 one-dose screen, 48 h (100 = growth as untreated, 0 = no growth, -100 = all killed)
SK-MEL-2 melanoma = details: 10 µM unless noted
SN12C renal = details: 10 µM unless noted
UO-31 renal = details: 10 µM unless noted
TK-10 renal = details: 10 µM unless noted
ACHN renal = details: 10 µM unless noted
CAKI-1 renal = details: 10 µM unless noted
A498 renal = details: 10 µM unless noted
CCRF-CEM leukemia = details: 10 µM unless noted
MOLT-4 leukemia = details: 10 µM unless noted
SR leukemia = details: 10 µM unless noted
RPMI-8226 leukemia = details: 10 µM
OVCAR-8 ovarian = details: 10 µM unless noted
OVCAR-5 ovarian = details: 10 µM unless noted
OVCAR-4 ovarian = details: 10 µM unless noted
SK-OV-3 ovarian = details: 10 µM
IGROV1 ovarian = details: 10 µM unless noted
OVCAR-3 ovarian = details: 10 µM unless noted
HS 578T breast = details: 10 µM unless noted
NCI/ADR-RES ovarian = details: 10 µM unless noted

Row | Structure (SMILES) | growth (SK-MEL-2 melanoma) | growth (SN12C renal) | growth (UO-31 renal) | growth (TK-10 renal) | growth (ACHN renal) | growth (CAKI-1 renal) | growth (A498 renal) | growth (CCRF-CEM leukemia) | growth (MOLT-4 leukemia) | growth (SR leukemia) | growth (RPMI-8226 leukemia) | growth (OVCAR-8 ovarian) | growth (OVCAR-5 ovarian) | growth (OVCAR-4 ovarian) | growth (SK-OV-3 ovarian) | growth (IGROV1 ovarian) | growth (OVCAR-3 ovarian) | growth (HS 578T breast) | growth (NCI/ADR-RES ovarian)
1 | O=C(Nc1ccc(Cl)c(Cl)c1)OCn1ncc2ccc([N+](=O)[O-])cc21 | 85% | 95.1% | 45.9% | 92.9% | 83.5% | 73% | 60.1% | 81.8% | 70.6% | 76.7% | 83.4% | 89% | 77.5% | 93.6% | 86.2% | 75.5% | 85.1% | 75.4% | 84.1%
2 | Cc1c(NCC(=O)Nc2nc3ccccc3[nH]2)c(=O)n(-c2ccccc2)n1C | 104% | 99.4% | 81.5% | 117% | 97.3% | 97.9% | 74% | 93.3% | 104% | 92.4% | 96.7% | 99.9% | 92.5% | 88.3% | 106% | 102% | 109% | 101% | 101%
3 | CC1SC(c2ccc(Cl)cc2)N(CCc2cccs2)C1=O (centres undefined) | -72.8% (active) | -75.6% (active) | 1.81% (active) | -16.5% (active) | -6.58% (active) | -33.6% (active) | -13.7% (active) | 10.1% | -4.19% (active) | -1.75% (active) | -10.3% (active) | 4.04% (active) | 8.29% (active) | 8.71% (active) | 5.5% (active) | 4.04% (active) | -30.3% (active) | -16% (active) | -11% (active)
4 | Cc1nc2cc(Nc3nc(Cl)nc(Nc4ccc(F)cc4)n3)ccc2n1Cc1ccccc1 | 111% | 77.9% | 80.7% | 58.5% | 36.2% | 87.7% | 69.3% | 78.5% | 90.6% | 57.5% | 15.3% | 81.5% | 86.3% | 85.8% | 95.9% | 83% | 94.2% | 79.5% | 95.6%
5 | O=[N+]([O-])c1cc2c(cc1Br)C1C(C3C2C(Cl)(Cl)C(Cl)=C(Cl)C3(Cl)Cl)C(Cl)(Cl)C(Cl)=C(Cl)C1(Cl)Cl (centres undefined) | 81.2% | 98.7% | 74.4% | 103% | 102% | 91.4% | 111% | 86.5% | 95.1% | 80.2% | 88.1% | 97% | 102% | 102% | 101% | 102% | 95.6% | 114% | 94%
6 | Cn1c2c(cc(S(=O)(=O)c3ccccc3)c1=O)CCc1c-2cnn1-c1cccc(Cl)c1 | 107% | 90.3% | -84.5% (active) | 86.5% | -87.9% (active) | -58% (active) | 71.4% | 90.9% | 86.2% | 77.6% | 82.6% | 88.8% | 93% | 60.9% | 86.8% | 97.5% | 98.1% | 92% | 90.6%
7 | COc1cc(C2=NN(c3ccc(S(N)(=O)=O)cc3)C(c3ccc(Cl)cc3)C2)cc(OC)c1OC (centres undefined) | 66.9% | 51% | 23.2% | 45.9% | 46.5% | 53.3% | 35.4% | 20.7% | 16.6% | 17.5% | -5.03% (active) | 40% | 77.5% | 42.4% | 77.9% | 60.9% | 47.1% | 58.4% | 37.5%
8 | COc1cccc(C2CC(=O)Nc3cc4c(cc32)CCC4)c1OC (centres undefined) | 36.5% | 77.2% | 59.7% | 70.1% | 82.3% | 40.8% | 62.9% | 3.82% (active) | 14.8% | 3.06% (active) | 50.6% | 84.9% | 99.5% | 76.2% | 44.5% | 57% | 46.1% | 67.7% | 42.1%
9 | Clc1ccc(Nc2nc(Nc3ccccc3)nc(Nc3ccc(-c4cc(-c5ccc(Cl)cc5)on4)cc3)n2)cc1 | 64.2% | 64% | 41.7% | 52.8% | 47.1% | 48.2% | 43.9% | 70.5% | 52.2% | 51.5% | 50.8% | 39.4% | 87.2% | 64.6% | 91.2% | 34.7% | 71.6% | 11.7% | 51.4%
10 | CCN(c1ccc(C(=O)N2CCN(c3ccccc3)CC2)cc1)S(C)(=O)=O | 100% | 103% | 90.2% | 88.7% | 109% | 96.3% | 87.9% | 100% | 95.8% | 90.2% | 102% | 103% | 109% | 107% | 106% | 107% | 106% | 105% | 108%
11 | COC1(OC)C2(Cl)C=C(c3ccccc3)C1(Cl)C(Cl)=C2Cl (centres undefined) | 87% | 104% | 70% | 106% | 108% | 92.7% | 105% | 91% | 74.3% | 83.9% | 92.4% | 93.8% | 101% | 88.6% | 90.3% | 90% | 107% | 116% | 98.9%
12 | COc1ccc(CSc2nc3cc(OC)c(OC)cc3c(=O)n2-c2ccc(Cl)cc2)cc1 | 110% | 98.6% | 71.2% | 116% | 97.1% | 91.2% | 88.7% | 88.6% | 101% | 102% | 90.8% | 98.7% | 94.2% | 103% | 105% | 104% | 103% | 97.1% | 101%
13 | Cc1nc2cc(Nc3nc(Nc4ccc(F)cc4)nc(N4CCN(C)CC4)n3)ccc2n1Cc1ccccc1 | -20.5% (active) | 34.9% | -29% (active) | -12.1% (active) | 9.69% (active) | 18.6% | 29.2% | -7.07% (active) | 1.11% (active) | -21.6% (active) | -40.2% (active) | 11.6% | 42.9% | -7.19% (active) | 68.7% | 24.6% | -35.6% (active) | -19.4% (active) | 43.1%
14 | CCCCCn1c(=N)n(CC(O)COc2cccc(C)c2)c2ccccc21 (centres undefined) | -34.1% (active) | 12% | 0.645% (active) | 21.4% | 10.7% | 7.06% (active) | -3.77% (active) | 8.45% (active) | 1.95% (active) | 2.12% (active) | -10.8% (active) | 20.9% | 61.7% | 6.79% (active) | 13.1% | 28.1% | 7.4% (active) | -0.161% (active) | 3.77% (active)
15 | Cc1ccc(C)c2c1sc1nc3nc4sc5ccccc5n4c(=N)c3c(=O)n12 | 121% | 105% | 78.1% | 162% | 99.1% | 106% | 69.1% | 81.1% | 104% | 78.5% | 89.4% | 116% | 91.3% | 88% | 92.5% | 64.3% | 89.4% | 94.8% | 97.6%
16 | Cc1ccc2c(N/N=C\c3ccco3)cc(C)nc2n1 | 114% | 77.2% | 35.1% | 93.8% | 39.5% | 66% | 50.3% | 5.24% (active) | 37% | -8.66% (active) | 64.7% | 69.6% | 80.4% | 46.9% | 98.6% | 49% | 88% | 86.3% | 71.8%
